Screens from PubChem BioAssay.
Shown are actives, neighbours in structure and some others; about 4.6% of the full set was active somewhere.
USP8 block: blocks human USP8 ubiquitin-rhodamine cleavage; inhibition, % at 20 µM; P40818; actives 4.2% (n = 47,000); purified USP8, Ub-rhodamine cleavage fluorescence, 30 min
USP7 block: human USP7 deubiquitinase inhibition; purified USP7, Ub-rhodamine cleavage fluorescence; inhibition, % at 20 µM; AID 1645854; actives 0.3% (n = 47,000)
USP10 block: human USP10 deubiquitinase inhibition | actives 1.1% (n = 47,000) | Q14694 | AID 1645856 | inhibition, % at 20 µM | purified USP10, Ub-rhodamine fluorescence, 60 min
UCHL1 block: inhibitors of human UCHL1 deubiquitinase; P09936; purified UCHL1, Ub-rhodamine cleavage fluorescence; inhibition, % at 20 µM; actives 0.2% (n = 47,000)
An asterisk follows results filed as active; . = no result shown. No stated cut-off is given here; in the data, active means inhibition above about 30%; inactive means the rest.

SMILES	USP8 block	USP7 block	USP10 block	UCHL1 block
O=C(Cn1c(=O)[nH]c2c(-c3ccccc3)c[nH]c2c1=O)NCc1ccc(Cl)cc1	32*	9	2	0
Cc1nc(-c2cccc(S(=O)(=O)NC3CCCc4ccccc43)c2)no1 (configuration not stated)	47*	7	0	7
O=C(NCc1ccc2c(c1)OCO2)c1[nH]nc2c1CCc1ccccc1-2	41*	0	6	2
COC(=O)c1cn(CC(=O)N2CCCc3ccccc32)c2ccccc12	9	4	0	3
Cc1ccc(S(=O)(=O)c2cnc3ccccc3c2N2CCCC(C)C2)cc1 (configuration not stated)	7	8	8	9
Nc1c2c(nc3cc(Cl)ccc13)CCCC2=O	45*	-4	-2	-3
COc1ccc(-c2ccc3cc(C(=O)O)ccc3c2)cc1C12CC3CC(CC(C3)C1)C2	66*	-13	80*	5
CCOc1ccc(CC(=O)Nc2ccc(-c3cn4cccnc4n3)cc2)cc1	40*	-24	14	22
O=C(CCc1c[nH]c2ccccc12)OCC(=O)c1cc2c3c(c1)CC(=O)N3CCC2	32*	.	17	14
Cc1cc(F)ccc1NC(=O)Cc1nnc(-c2ccc3ncccc3c2)o1	47*	5	-3	-1
Cc1ccc(C)c(NC(=O)Cn2ccc3ccn(C)c3c2=O)c1	5	-1	0	-2
Cc1nnc2n1CCN(C(=O)c1ccc(OC(F)(F)F)cc1)C2	9	2	2	-1
CCC(C)c1ccc(N(C(=O)c2ccco2)C(C(=O)NC2CCCC2)c2ccc(N3CCOCC3)cc2)cc1 (configuration not stated)	11	3	11	8
CCOc1ccc(C(=O)CCC(=O)Nc2cccc(S(=O)(=O)Nc3cccc(Cl)c3)c2)cc1	0	6	33*	1
O=C(/C=C/c1ccc2c(c1)OCO2)N1CCCc2ccccc21	-5	4	3	2
O=C(CSc1nc2ccncc2[nH]1)Nc1ccc(Br)cc1F	35*	0	9	0
COc1ccccc1N1C(=O)N(Cc2ccccc2C)c2ccccc2S1(=O)=O	-14	0	0	0
O=C(O)c1ccc(OC(=O)C(c2ccccc2)c2ccccc2)cc1	0	-9	13	3
O=C(c1cc(S(=O)(=O)Nc2ccc(Cl)cc2)ccc1Cl)N1CCCc2ccccc21	-24	-20	36*	5
CC(C)CCN1C[C@H]2CCN(Cc3cccnc3)CC[C@H]2S1(=O)=O	-1	5	-2	1
COc1ccc(S(=O)(=O)N2CCc3ccccc32)cc1C(=O)Nc1ccc2[nH]c(=O)[nH]c2c1	73*	8	31*	2
COc1ccc(Cl)cc1NCc1nc2nc(C)c(C)c(=O)n2[nH]1	-8	3	-8	-2
COc1ccc(CCNC(=O)Cn2c(=O)n(CCCCC(=O)NCc3ccc4c(c3)OCO4)c(=O)c3ccccc32)cc1OC	-3	9	19	4
c1ccc(-c2nc(N3CCc4ccccc4C3)c3ccccc3n2)cc1	1	7	-3	1
Oc1sc(C=Nc2cc(Cl)ccc2Cl)c2ccccc12	47*	-5	-10	-9
SMILES	USP8 block	USP7 block	USP10 block	UCHL1 block
O=C(Nc1ccc(O)cc1)c1cccn2c(-c3ccccc3F)nnc12	56*	2	-1	3
COc1ccc(CCNC(=O)c2cnc3sc4c(n3c2=O)CCCC4)cc1OC	-80	-2	0	0
COc1ccccc1NS(=O)(=O)c1cc(NC(=O)CC(=O)c2ccc([N+](=O)[O-])cc2)ccc1C	68*	14	33*	9
Cn1nc(C2CCN(C(=O)COc3ccccc3)CC2)c2nccnc21	22	3	0	2
Cc1ccnc(Nc2nc(C)c(C(=O)NCC3CCCO3)s2)c1 (configuration not stated)	4	2	3	2
COCCn1c(SCC(=O)c2ccc(NC(C)=O)cc2F)nc2ccccc21	32*	9	6	6
O=c1[nH]c(-c2ccncc2)nc2c1CCN(Cc1cccc(Cl)c1)C2	-3	-5	-2	-8
O=C(CNCc1cccc(Cl)c1)N1CCc2ccccc2C1	72*	-8	-1	3
COc1ccc(NS(=O)(=O)c2cccc(NC(=O)CCOc3ccccc3OC)c2)cc1	7	3	6	3
CCNC(=O)N1CCc2c(cccc2-n2nnc(C(=O)N(C)Cc3ccco3)c2C)C1	37*	-7	-8	-2
CCc1ccc(C(CC(=O)Nc2ccc3c(c2)OCO3)NC(=O)C(F)(F)F)cc1 (configuration not stated)	37*	11	6	0
CCCCCn1c(SCc2cccnc2)nc2cc(C(=O)NCc3ccco3)ccc2c1=O	-3	-22	13	0
COc1c(C)cccc1C(=O)Nc1ccc(-c2nc3ccccc3[nH]2)cc1	0	0	-2	-7
Cc1noc(-c2cccc(=O)n2CC(=O)Nc2cccc(Cl)c2)n1	10	-12	0	1
Cc1ccc2nc(CNc3cccc(Cl)c3)cc(=O)n2c1	29	-7	-1	-2
O=S(=O)(c1ccc2c(c1)OCCO2)N1C2CCC1COC2	-9	1	1	0
COc1ccc(C)cc1NC(=O)C1CC(=O)Nc2nc3ccccc3n21 (configuration not stated)	29	10	29	4
CCC(=O)Nc1nc2cc(NC(=O)Nc3ccc(C)cc3)ccc2s1	47*	19	30*	0
Cc1nc(C(=O)NC2(O)C(=O)c3ccccc3C2=O)cs1	72*	-94	27	29
O=C(NCc1ccc(F)cc1)C1CCN(C(=O)c2cc(-c3cccnc3)n[nH]2)CC1	-1	2	0	-3
O=C(Nc1ccc(NS(=O)(=O)c2ccc3c4c(cccc24)CC3)cc1)c1ccccc1	43*	3	-4	0
Cc1cc(NC(=O)Cn2c(=O)n(CC3CCC(C(=O)NCCc4ccccc4)CC3)c(=O)c3ccccc32)n[nH]1 (configuration not stated)	37*	14	15	1
Cc1cc(N2CCOCC2)nc2ccc(NC(=O)CCC(=O)Nc3ccc(F)cc3)cc12	10	9	11	6
O=C(NCCCN1CCCC1=O)c1cc2cn(C3CC3)cc2s1	66*	-16	-10	-8
O=C(Cc1ccc(-n2c(=O)c3ccccc3n(CC(=O)Nc3ccc(Cl)cc3Cl)c2=O)cc1)NCc1ccco1	56*	14	46*	2
COc1ccc(C(=O)NCc2csc3ccccc23)cc1	24	8	6	3
O=C(Nc1nc2c(s1)CN(Cc1ccccc1)C2=O)Nc1ccccc1F	3	4	5	-4
N=C1C(c2nc3ccccc3s2)=C(O)CN1Cc1ccc(F)cc1	33*	3	9	-3
COc1cc(C2CCN(C(=O)c3ccccc3)CC2)on1	32*	-1	2	0
